Test results from PubChem BioAssay AID1259310 (The Scripps Research Institute Molecular Screening Center, 2017).
“And” between values parts separate entries of the source, which are not always exact repeats. Equal values may be shown once. In all, about 650,000 compounds went through this assay and about 850 (0.13%) were called active. Only a selection was taken, and actives are over-represented in it overall. Unmarked numbers belong to inactive results. Rule as the data show it: active = normalized activity above about 1.9%; inactive = the rest.

biological target: F-box/WD repeat-containing protein 7 (Homo sapiens) (UniProt Q969H0); test: FBW7 E3 ligase activators, primary screen, biochemical, AlphaScreen, human (AID 1259310); conditions: AlphaScreen FBW7–phospho-cyclin E peptide binding, activator screen; at 26.1 µM; active compounds read high;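 also: purified mutant Fbw7 with reduced substrate affinity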
Sequence (Q969H0 whole entry, looked up): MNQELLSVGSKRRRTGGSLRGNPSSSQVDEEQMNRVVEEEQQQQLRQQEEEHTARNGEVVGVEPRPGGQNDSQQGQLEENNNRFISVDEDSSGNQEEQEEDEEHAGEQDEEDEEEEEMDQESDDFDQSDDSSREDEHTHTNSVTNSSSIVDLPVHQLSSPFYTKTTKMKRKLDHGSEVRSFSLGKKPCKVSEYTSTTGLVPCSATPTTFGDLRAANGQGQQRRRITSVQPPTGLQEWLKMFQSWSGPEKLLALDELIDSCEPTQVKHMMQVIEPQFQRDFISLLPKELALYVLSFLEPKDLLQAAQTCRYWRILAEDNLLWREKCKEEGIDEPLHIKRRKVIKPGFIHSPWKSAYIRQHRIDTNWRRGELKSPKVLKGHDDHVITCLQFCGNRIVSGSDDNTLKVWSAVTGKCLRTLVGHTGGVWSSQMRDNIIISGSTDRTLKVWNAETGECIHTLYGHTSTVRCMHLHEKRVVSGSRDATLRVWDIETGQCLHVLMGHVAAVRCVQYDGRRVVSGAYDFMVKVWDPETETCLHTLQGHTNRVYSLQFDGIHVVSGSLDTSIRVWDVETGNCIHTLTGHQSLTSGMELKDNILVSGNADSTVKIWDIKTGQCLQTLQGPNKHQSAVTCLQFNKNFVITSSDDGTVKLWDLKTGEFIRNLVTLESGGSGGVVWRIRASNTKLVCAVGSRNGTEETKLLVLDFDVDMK

SMILES | normalized activity (activation)
CCOC(=O)N1CCC(NC(=O)CC2C(=O)NCCN2Cc2ccoc2)CC1 (configuration not stated) | 0.27%
CN(C)c1cccc(Nc2cccc(C(=O)NC3CC3)n2)c1 | -0.12%
COc1cc(Nc2nc(-c3c(C)noc3C)nc3c2ncn3-c2ccccc2)cc(OC)c1OC | 14.2% (active)
CN(C)CCN(C)c1nc(C2COc3ccc(C(N)=O)cc3C2)nc2ccc(-c3cn[nH]c3)cc12 (configuration not stated) | 1.23%
CCSCCOC(=O)C1=C(C)NC2=C(C(=O)CC(c3ccccc3)C2)C1c1ccc(OC)cc1OC (configuration not stated) | 2.28% (active)
O=c1[nH]c(C2COc3ccc(F)cc3C2)nc2ccc(-c3cn[nH]c3)cc12 (configuration not stated) | -0.05%
CCOC(=O)CSc1nc2ccsc2c(=O)n1CCc1ccc(OC)c(OC)c1 | 0.46%
COc1cc(C2CC(=O)NC3=C2C(=O)CC(C)(C)C3)cc([N+](=O)[O-])c1O (configuration not stated) | -0.34%
O=C(Nc1ccccc1[N+](=O)[O-])c1cc(S(=O)(=O)Nc2cccc(F)c2)ccc1Cl | -0.02%
Cc1ccc(N=c2scc(C)n2CCCO)cc1 | -0.38%
COc1ccc(Br)cc1CN(C)Cn1cnc2ccccc21 | -0.03%
COc1cc(OC)c(C2Nc3cccc4cccc(c34)N2)cc1OC | 1.96% (active)
O=C1NC(=O)N(c2ccc(Br)cc2)C(=O)/C1=C\C=C\c1ccco1 | -0.18%
COc1ccc(N2CCN(C(CNC(=O)C(C)C)c3ccco3)CC2)cc1 (configuration not stated) | 0%
Cc1cc(Nc2ccc(Cl)cc2)n2c(nc3ccccc32)c1C#N | -0.02%
COc1ccc(OC)c(C2Nc3cccc4cccc(c34)N2)c1 | 0.03%
COc1cccc(C(=O)N2CCc3ccccc32)c1 | 0.05%
CN(C)c1ccc(C(c2nnnn2C(C)(C)C)N2CCN(Cc3ccccc3)CC2)cc1 (configuration not stated) | 1.85% (active)
CCC(C)(C(=O)Nc1ccc2c(c1)OCCO2)N(Cc1ccco1)C(=O)c1ccccc1O (configuration not stated) | -0.01%

SMILES | normalized activity (activation)
CCCCOC(=O)C1=C(C)N(C)C(=O)NC1c1cc(Cl)c(O)c(OC)c1 (configuration not stated) | -0.11%
CCN(Cc1ccccc1)C(=O)c1cc2c(=O)n3cccc(C)c3nc2n1C | 3.93% (active)
CCOc1cc(OCC)cc(C(=O)Nc2cc3nn(-c4ccc(OC)cc4)nc3cc2C)c1 | -0.15%
Cc1ncn(-c2ccc(Nc3cc(-c4cnn(C(C)C)c4-c4ccc(F)cc4)ccn3)cc2)n1 | 0.79%
Cc1c(-c2nc3cnccn3c2NCc2ccc(F)cc2)cnn1C | -0.04%
O=C(CN1C(=O)c2cccc([N+](=O)[O-])c2C1=O)OCC(=O)c1ccc(Cl)cc1 | -0.01%
O=C(c1cnsc1)N1CCC(c2[nH]ncc2-c2ccncc2)CC1 | 2.18% (active)
Cc1cc(C(=O)C(=O)c2nccn2C)c(C)n1C | 0.04%
O=[N+]([O-])c1ccc(S(=O)(=O)NCCc2ccccc2)cc1 | 0.18%
COc1cccc(-c2nc(-c3ccccc3)c(-c3ccccc3)[nH]2)c1O | -0.07%
CCCC(c1nnnn1C(C)(C)C)N1CCN(Cc2ccccc2)CC1 (configuration not stated) | 0.01%
O=C(NCc1nnc2n1CCN(Cc1c(F)cccc1Cl)CC2)c1ccccc1 | -0.02%
CCOc1ccc2nc(NC(=O)c3cccc(C(=O)OC)n3)sc2c1 | -0.02%
CC(=O)N(C)c1nc(-c2cccc(N(C)C)c2)ccc1C(=O)NC1CCCCC1 | 1.86% (active)
CCOC(=O)/C(C#N)=C/c1cc(C)n(-c2ccc(C(=O)OCC)cc2)c1C | -0.1% and -0.13%
Cc1c(Cc2ccccc2)c(N2CCCCC2)n2c(nc3ccccc32)c1C#N | 0.12%
COc1c(Cl)cc(Cl)cc1C(=O)Nc1ccccc1[N+](=O)[O-] | -0.17%
COCCn1nnnc1C(c1cc2ccc(C)cc2[nH]c1=O)N1CCCC1 (configuration not stated) | -0.04%
COc1cccc(C(=O)N2CCN(C(=O)c3cccc(OC)c3)CC2)c1 | 0%

SMILES | normalized activity (activation)
Cc1ccc(-c2nnc3ccc(SCC(N)=O)nn23)cc1 | 0.47%
CCC(c1nnnn1C1CCCC1)N1CCN(C(=O)c2ccco2)CC1 (configuration not stated) | -0.16%
CCCCSc1ncnc2c1c(-c1ccccc1)cn2-c1ccc(OC)cc1 | -0.03%
CN(C)c1cccc(Nc2cc(C(=O)NC3CC3)c3ccccc3n2)c1 | 0.31%
CCN(CC)c1ccc2nnc(CCC(=O)Nc3ccc(C(=O)OC)cc3)n2n1 | 0.06%
O=C(NCCc1cccnc1)c1ccc2c(c1)CC(c1nc3ccc(-c4cn[nH]c4)cc3c(=O)[nH]1)CO2 (configuration not stated) | 3.03% (active)
CC1=C(C(=O)Nc2cccc(C(=O)Nc3cccc(Cl)c3C)c2)SCCO1 | -0.1%
CCOc1ccc(-n2nc(C(=O)Nc3ccccc3C(F)(F)F)c3ccccc3c2=O)cc1 | -0.03%
O=C(COC(=O)c1ccccc1F)NCc1ccco1 | -0.11%
O=S(=O)(NC1CCCCC1Sc1ncn[nH]1)c1ccc(Cl)cc1 (configuration not stated) | 0%
O=c1[nH]c(N2CCOCC2)nc2c1CN(Cc1ccccc1Cl)CC2 | -0.04%
CCc1c(C)c(C#N)c2nc3ccccc3n2c1-n1ccnc1 | 2.07% (active)
COc1ccc(C2Nc3cccc4cccc(c34)N2)c(OC)c1OC | 0.39%
O=C1CCCC2=C1C(c1cccnc1)Nc1ccc3ncccc3c12 (configuration not stated) | -0.33%
CCCCNC(=O)CSc1nnc2c(n1)[nH]c1ccccc12 | 0.16%
CCCCOC(=O)c1cccc(NC(=O)CN2C(=O)c3ccccc3C2=O)c1 | 0.09%
O=C(O)COc1ccc(C2Nc3ccccc3S(=O)(=O)N2Cc2ccccc2)cc1 (configuration not stated) | -0.1%
COCc1cc(C)nc(OCC(=O)c2ccccc2)c1C#N | 0.04%
NC(=O)CSc1ccc2nnc(-c3ccccn3)n2n1 | 69.7% (active)
